From PubChem BioAssay
Several values for one entry are separate records, joined by “and”; a condition that tells them apart may be missing. Equal entries are not always repeated. Inconclusive results are not listed. Activity calls are given as the source filed them.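 The calls were made as follows, unless noted: active = normalized viability below 100% at a tested concentration; inactive = the rest.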

Tests used:
[1] = viability loss in pontine glioma line – cell-based, SU-DIPG-XVII, MIPE5.0, CellTiter-Glo, qHTS, dose response (AID 1347060; cut-off not given, nearly all actives have AC50 up to about 26 µM;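 as to AC50: cells exposed to compound for 48 hours before viability readout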); conditions: CellTiter-Glo ATP luminescence
[2] = viability loss in pontine glioma line – cell-based, JHH-DIPG-1, MIPE4.0, CellTiter-Glo, qHTS, dose response (AID 1347062; cut-off not given, nearly all actives have AC50 up to about 27 µM;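 as to AC50: cells exposed to compound for two days before readout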); conditions: JHH-DIPG-1 viability, CellTiter-Glo ATP luminescence
[3] = viability loss in pontine glioma line – cell-based, SU-DIPG-IV, MIPE4.0, CellTiter-Glo, qHTS, dose response (AID 1347063; cut-off not given, nearly all actives have AC50 up to about 30 µM;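 also: compound exposure lasted 48 hours before the viability readout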); conditions: CellTiter-Glo ATP luminescence
[4] = viability loss in pontine glioma line – cell-based, SU-DIPG-XXV, MIPE5.0, CellTiter-Glo, qHTS, dose response (AID 1347065; cut-off not given, nearly all actives have AC50 up to about 26 µM;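 also: cells exposed to compound for 48 hours before ATP readout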); conditions: CellTiter-Glo ATP luminescence
[5] = growth inhibition of DIPG cells – cell-based, MIPE4.0 library, CellTiter-Glo luminescence, qHTS (AID 1347066; cut-off not given, nearly all actives have AC50 up to about 30 µM;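 also: cells exposed to compound for 48 hours before readout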); conditions: SU-DIPG-VI viability, CellTiter-Glo ATP luminescence
[6] = JHH-DIPG-1 glioma cell viability, MIPE5.0 library, CellTiter-Glo luminescence, qHTS (AID 1347067; cut-off not given, nearly all actives have AC50 up to about 26 µM;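 also: cells exposed to compound for 48 hours before readout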); conditions: JHH-DIPG-1 glioma viability, CellTiter-Glo ATP luminescence
[7] = viability loss with induced miR-34 in A549 – imaging, A549 dox-inducible miR-34, nuclei and caspase counts, primary screen (AID 1347080;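 active = compounds whose cell count with miR-34 switched on is under 0.7 times the count with it off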); conditions: A549 miR-34 inducible, Hoechst nuclei count, 48 h
[8] = MELAS cybrid and Rieske KO viability enhancers – cell-based, MELAS cybrids, Rieske KO mouse fibroblasts, CellTiter-Glo, primary screen (AID 1508586;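 active = mean z-score across replicates of 1.96 or higher in either the MELAS or the Rieske mutant cell line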;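 also: z relative to plate mean and SD of compound and empty wells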); conditions: low glucose
[9] = drug combination growth inhibition, ovarian cancer – cell-based, oncology-focused library, rucaparib conditional, profiling panel (AID 1508598); conditions: patient-derived ovarian cancer cells, CellTiter-Glo viability, 144 h, stronger effect = lower value
[10] = compounds altering HSF1 focus formation in cells – imaging, Selleck Cancer Library (AID 1347162; in the data active = plate-normalised HSF1 focus index below about 0.46); conditions: human cells, HSF1 nuclear foci imaging, at 10 µM; SSMD: measured here: HSF1 foci SSMD mean; cell count: measured here: cell number; plate-normalised HSF1 focus index: stronger effect = lower value
[11] = growth inhibition, single agent or in combination, cell-based, chromothripsis tumors, cisplatin or BGB combos (AID 1671449; in the data active = inhibition above about 80%;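 also: cells exposed for 96 hours; 0% = vehicle DMSO and 100% = killing by high DMSO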); conditions: LFS_MB_P medulloblastoma cells
[12] = growth inhibition, single agent and combos, cell-based, chromothripsis tumors, cisplatin or BGB combos (AID 1671450; in the data active = inhibition above about 80%;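 also: cells exposed to compound for four days; 0% = vehicle DMSO and 100% = cell killing by high DMSO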); conditions: HDN33 neuroblastoma cells, stronger effect = higher value
[13] = growth inhibition, single agents and combos, ICB984, cell-based, cisplatin or BGB combos, synergistic combos for chromothripsis tumors (AID 1671451; call rule not given here;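 also: cells exposed for 96 hours before readout; 0% = vehicle DMSO and 100% = killing by high DMSO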); conditions: ICB984 medulloblastoma cells, drug combinations, stronger effect = higher value
[14] = growth inhibition, single agents and combos, HTB85, cell-based, BGB or cisplatin IC20 combos, synergistic combos for chromothripsis tumors (AID 1671453; in the data active = inhibition above about 80%;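 also: cells exposed for 96 hours before readout; 0% = vehicle DMSO and 100% = high DMSO killing control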); conditions: HTB85 osteosarcoma cells, drug combinations, at 0.5 µM, stronger effect = higher value

C#Cc1cccc(Nc2ncnc3cc(OCCOC)c(OCCO)cc23)c1
AC50 [1]: 11.8 µM (active) | AC50 [2]: 6.62 µM (active) | AC50 [3]: 2.96 µM (active) | AC50 [4]: 7.42 µM (active) | outcome [5]: inactive | AC50 [6]: 2.63 µM (active) | fold change ([7]; stronger effect = lower value, cell number ratio, induced over uninduced): 0.787 (inactive) | fold change ([7]; measured here: relative caspase fold change +Dox/-Dox): 0.554 | cell count ([7]; measured here: total cells with miR-34 induction, stronger effect = lower value): 2660 | cell count ([7]; measured here: total cells without miR-34 induction): 3380 | z-score ([8]; MELAS cybrid survival, CellTiter-Glo 48 h, stronger effect = higher value): -0.467 (inactive) | z-score ([8]; Rieske KO mouse fibroblast survival, CellTiter-Glo 72 h): -0.287 | viability ([9]; at 0.000305 µM, OCI-C5x cells, with rucaparib 10 µM, 100% = cells with rucaparib alone): 118% (inactive) | viability ([9]; at 0.000305 µM, OCI-C5x cells, without rucaparib): 140% (inactive) | viability ([9]; at 0.000305 µM, OCI-P5x cells, with rucaparib 20 µM, 100% = cells with rucaparib alone): 109% (inactive) | viability ([9]; at 0.000305 µM, OCI-P5x cells, without rucaparib): 119% (inactive) | viability ([9]; at 0.00122 µM, OCI-C5x cells, with rucaparib 10 µM, 100% = cells with rucaparib alone): 113% (inactive) | viability ([9]; at 0.00122 µM, OCI-C5x cells, without rucaparib): 143% (inactive) | viability ([9]; at 0.00122 µM, OCI-P5x cells, with rucaparib 20 µM, 100% = cells with rucaparib alone): 109% (inactive) | viability ([9]; at 0.00122 µM, OCI-P5x cells, without rucaparib): 114% (inactive) | viability ([9]; at 0.00488 µM, OCI-C5x cells, with rucaparib 10 µM, 100% = cells with rucaparib alone): 119% (inactive) | viability ([9]; at 0.00488 µM, OCI-C5x cells, without rucaparib): 127% (inactive) | viability ([9]; at 0.00488 µM, OCI-P5x cells, with rucaparib 20 µM, 100% = cells with rucaparib alone): 106% (inactive) | viability ([9]; at 0.00488 µM, OCI-P5x cells, without rucaparib): 109% (inactive) | viability ([9]; at 0.0195 µM, OCI-C5x cells, with rucaparib 10 µM, 100% = cells with rucaparib alone): 108% (inactive) | viability ([9]; at 0.0195 µM, OCI-C5x cells, without rucaparib): 120% (inactive) | viability ([9]; at 0.0195 µM, OCI-P5x cells, with rucaparib 20 µM, 100% = cells with rucaparib alone): 103% (inactive) | viability ([9]; at 0.0195 µM, OCI-P5x cells, without rucaparib): 107% (inactive) | viability ([9]; at 0.0781 µM, OCI-C5x cells, with rucaparib 10 µM, 100% = cells with rucaparib alone): 113% (inactive) | viability ([9]; at 0.0781 µM, OCI-C5x cells, without rucaparib): 129% (inactive) | viability ([9]; at 0.0781 µM, OCI-P5x cells, with rucaparib 20 µM, 100% = cells with rucaparib alone): 96.3% (active) | viability ([9]; at 0.0781 µM, OCI-P5x cells, without rucaparib): 106% (inactive) | viability ([9]; at 0.313 µM, OCI-C5x cells, with rucaparib 10 µM, 100% = cells with rucaparib alone): 100% (active) | viability ([9]; at 0.313 µM, OCI-C5x cells, without rucaparib): 102% (inactive) | viability ([9]; at 0.313 µM, OCI-P5x cells, with rucaparib 20 µM, 100% = cells with rucaparib alone): 97.1% (active) | viability ([9]; at 0.313 µM, OCI-P5x cells, without rucaparib): 100% (inactive) | viability ([9]; at 1.25 µM, OCI-C5x cells, with rucaparib 10 µM, 100% = cells with rucaparib alone): 78.3% (active) | viability ([9]; at 1.25 µM, OCI-C5x cells, without rucaparib): 95.1% (active) | viability ([9]; at 1.25 µM, OCI-P5x cells, with rucaparib 20 µM, 100% = cells with rucaparib alone): 85.9% (active) | viability ([9]; at 1.25 µM, OCI-P5x cells, without rucaparib): 93.4% (active) | viability ([9]; at 5 µM, OCI-C5x cells, with rucaparib 10 µM, 100% = cells with rucaparib alone): 54.8% (active) | viability ([9]; at 5 µM, OCI-C5x cells, without rucaparib): 52.7% (active) | viability ([9]; at 5 µM, OCI-P5x cells, with rucaparib 20 µM, 100% = cells with rucaparib alone): 68.7% (active) | viability ([9]; at 5 µM, OCI-P5x cells, without rucaparib): 64.5% (active)

NC(=O)N1CCC(CC(=O)N2CCC([C@H]3c4ncc(Br)cc4CCc4cc(Cl)cc(Br)c43)CC2)CC1
AC50 [1]: 18.6 µM (active) | AC50 [2]: 23.5 µM (active) | AC50 [3]: 18.7 µM (active) | AC50 [4]: 16.6 µM (active) | AC50 [5]: 16.6 µM (active) | AC50 [6]: 23.5 µM (active)

C[C@]1(c2nc3c(C(N)=O)cccc3[nH]2)CCCN1
outcome [1]: inactive | outcome [2]: inactive | outcome [3]: inactive | outcome [4]: inactive | outcome [5]: inactive | outcome [6]: inactive | SSMD [10]: 0.253 | cell count [10]: 7190 | plate-normalised HSF1 focus index [10]: 1.01 (inactive) | inhibition ([11]; at 0.5 µM, stronger effect = higher value): -27.2% (inactive) and -25.3% (inactive) | inhibition ([11]; measured here: combination with BGB IC20, at 0.005 µM): -35.2% and -15.1% | inhibition ([11]; measured here: combination with BGB IC40, at 0.005 µM): -26.8% and -17.3% | inhibition ([11]; measured here: combination with BGB IC40, at 0.05 µM): -28.3% and -28.8% | inhibition ([11]; measured here: combination with cisplatin, at 0.5 µM, stronger effect = higher value): -54% and -57% | inhibition ([11]; measured here: combination with cisplatin, at 5 µM, stronger effect = higher value): -58.4% and -45% | inhibition ([12]; BGB combo, at 5 µM): -41.3% and 0.864% | inhibition ([12]; at 0.5 µM): -26.5% (inactive) and -7.62% (inactive) | inhibition ([12]; cisplatin combo, at 5 µM): -8.25% and -1.94% | inhibition ([12]; measured here: with BGB IC20 combination, at 0.5 µM): -35.3% and -12.7% | inhibition ([12]; measured here: with cisplatin IC20 combination, at 0.5 µM): -24.4% and -3.22% | inhibition ([12]; single agent, at 5 µM): -21.8% and -0.922% | inhibition ([13]; BGB IC20 combo, at 0.005 µM): -10.4% and 0.353% | inhibition ([13]; BGB IC40 combo, at 0.005 µM): -32.9% and -29.7% | inhibition ([13]; BGB IC40 combo, at 0.05 µM): -67.4% and -16% | inhibition ([13]; at 0.5 µM): -18.7% (inactive) and -15.6% (inactive) | inhibition ([13]; cisplatin combo, at 0.05 µM): -73.4% and -19.3% | inhibition ([13]; cisplatin combo, at 0.5 µM): -14.2% and -3.56% | inhibition ([13]; cisplatin combo, at 5 µM): -53.1% and -59.6% | inhibition ([13]; measured here: 5 uM single agent, at 5 µM): -10.3% and -11.7% | inhibition [14]: -20.2% (inactive) and -2.71% (inactive)
